PubChem BioAssay (NCI)
This is part of a sample that, as a whole, favours compounds with a hit. Of some 79,000 tested, about 15% had one in any assay. Active and inactive are the calls of the source. Cut-off read from the data, not from the text of the source: active = growth inhibition above about 70%; inactive = the rest.

Key:
[1] = NCI Yeast Anticancer Drug Screen. Data for the rad52 strain (AID 147);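 note: 0% = growth of vehicle-treated control cultures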; settings: S. cerevisiae rad52 mutant growth inhibition, active compounds read high
Procedure, shortened: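 Screen used a yeast mutant impaired in DNA repair. After compound exposure, growth was measured. Values reflect inhibition compared with vehicle-treated cells.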

[2] = NCI Yeast Anticancer Drug Screen. Data for the wt1 strain (AID 149);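 note: 0% = growth of vehicle-treated wt1 cultures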; settings: S. cerevisiae wt1 strain (SPY 50644) growth inhibition, active compounds read high
Procedure, shortened: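 Using yeast strain wt1, compound-induced growth inhibition was determined against vehicle-treated cultures.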

[3] = NCI Yeast Anticancer Drug Screen. Data for the rad50EPP+ strain (AID 151);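 note: 0% = growth of vehicle-treated control cultures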; settings: S. cerevisiae rad50 mutant strain, active compounds read high
Procedure, shortened: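 Exposing the rad50EPP+ strain to each compound, growth was compared with vehicle-only cultures to give inhibition.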

[4] = NCI Yeast Anticancer Drug Screen. Data for the mgt1 strain (AID 153); settings: S. cerevisiae mgt1 mutant growth inhibition, active compounds read high
Procedure, shortened: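 Genetically defined yeast (mgt1) treated with compound; inhibition of growth expressed against vehicle-treated controls.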

[5] = NCI Yeast Anticancer Drug Screen. Data for the rad50 strain (AID 155);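 note: 0% = growth of vehicle-only cultures of the same strain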; settings: S. cerevisiae rad50 strain growth inhibition, active compounds read high
Procedure, shortened: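 Relative growth inhibition (compound vs vehicle) was measured in yeast with a defined repair-gene alteration.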

[6] = NCI Yeast Anticancer Drug Screen. Data for the mec2-1 strain (AID 157); settings: S. cerevisiae mec2-1 strain, active compounds read high
Procedure, shortened: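 Readout is yeast growth inhibition, normalised to vehicle-treated controls, in the mec2-1 strain exposed to compound.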

[7] = NCI Yeast Anticancer Drug Screen. Data for the rad14 strain (AID 159);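 note: 0% = growth of vehicle-treated control cultures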; settings: S. cerevisiae rad14 strain growth inhibition, active compounds read high
Procedure, shortened: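 Screen for anticancer potential: a yeast strain altered in DNA damage repair is grown with compound, and reduced growth is quantified against vehicle controls.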

[8] = NCI Yeast Anticancer Drug Screen. Data for the sgs1 mgt1 strain (AID 161);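 note: 0% = growth of cultures given vehicle only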; settings: S. cerevisiae sgs1 mgt1 strain, active compounds read high
Procedure, shortened: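 Growth of a repair-deficient yeast mutant was monitored after compound treatment and expressed as inhibition relative to vehicle-treated cultures.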

[9] = NCI Yeast Anticancer Drug Screen. Data for the CLN2oe strain (AID 163);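 note: 0% = growth of vehicle-only control cultures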; settings: S. cerevisiae CLN2oe strain, active compounds read high
Procedure, shortened: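 Values reflect how much compound exposure reduced yeast growth, referenced to vehicle-exposed cells. Assay organism is a strain with a defined genetic change affecting cell-cycle control.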

[10] = NCI Yeast Anticancer Drug Screen. Data for the cln2 rad14 strain (AID 165);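 note: 0% = growth equal to vehicle treated cultures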; settings: S. cerevisiae cln2 rad14 strain, active compounds read high
Procedure, shortened: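 Relative to vehicle controls, growth inhibition of compound-treated cln2 rad14 yeast was recorded.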

[11] = NCI Yeast Anticancer Drug Screen. Data for the bub3 strain (AID 167); settings: S. cerevisiae bub3 mutant strain, active compounds read high
Procedure, shortened: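 Screening used yeast with an engineered genetic alteration affecting cell cycle control. Compound-exposed cultures were compared with vehicle cultures, and reduced growth was taken as inhibition.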

[12] = NCI Yeast Anticancer Drug Screen. Data for the wt2 strain (AID 169);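 note: 0% = growth of vehicle-treated yeast cultures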; settings: S. cerevisiae wt2 strain growth inhibition, active compounds read high
Procedure, shortened: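 Values express reduction in yeast growth under compound treatment, referenced to vehicle-treated cells.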

[13] = NCI Yeast Anticancer Drug Screen. Data for the mlh1 strain (AID 171);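 note: 0% = growth of vehicle-treated control cultures of the same strain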; settings: S. cerevisiae mlh1 strain growth inhibition, active compounds read high
Procedure, shortened: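 Steps: expose the defined-mutant yeast strain to compound; expose a parallel culture to vehicle; measure growth; express compound effect as inhibition relative to the vehicle culture.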

[14] = NCI Yeast Anticancer Drug Screen. Data for the sgs1 strain (AID 173);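 note: 0% = growth of vehicle-only control cultures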; settings: S. cerevisiae sgs1 mutant, active compounds read high
Procedure, shortened: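 Treat defined-mutant yeast with compound; measure growth; calculate inhibition relative to vehicle-treated cells.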

[15] = NCI Yeast Anticancer Drug Screen. Data for the mlh1 rad18 strain (AID 175); settings: S. cerevisiae mlh1 rad18 strain growth inhibition, active compounds read high
Procedure, shortened: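 Test agents were incubated with a yeast strain of defined genotype (DNA damage repair defect). Inhibition of growth was derived by comparison with vehicle-exposed cultures.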

[16] = at 5.0 µM (retest, dose inferred, filed as 0.5)
[17] = at 50.0 µM (retest, dose inferred, filed as 5.0)

Measured: growth inhibition

CCCCCCCCCCCC1N=C(N)NC(CCCO)=C1C(=O)OC (stereo not drawn)
active: [1]; at 3.7 µM 99% | [1]; at 11.0 µM 99% | [1]; at 33.0 µM 99% | [1]; at 100.0 µM 99% | [2]; at 3.7 µM 99% | [2]; at 11.0 µM 99% | [2]; at 33.0 µM 99% | [2]; at 100.0 µM 99% | [3]; at 3.7 µM 81% | [3]; at 11.0 µM 99% | [3]; at 33.0 µM 99% | [3]; at 100.0 µM 98% | [4]; at 3.7 µM 99% | [4]; at 11.0 µM 100% | [4]; at 33.0 µM 99% | [4]; at 100.0 µM 99% | [5]; at 3.7 µM 99% | [5]; at 11.0 µM 99% | [5]; at 33.0 µM 99% | [5]; [17] 100% | [5]; at 50.0 µM 89.2% | [5]; at 100.0 µM 99% | [6]; at 3.7 µM 99% | [6]; at 11.0 µM 99% | [6]; at 33.0 µM 99% | [6]; [17] 99% | [6]; at 50.0 µM 91.8% | [6]; at 100.0 µM 99% | [7]; at 1.2 µM 72% | [7]; at 3.7 µM 99% | [7]; at 11.0 µM 99% | [7]; at 33.0 µM 99% | [7]; at 100.0 µM 99% | [8]; [17] 99% | [8]; at 50.0 µM 88.4% | [9]; at 3.7 µM 99% | [9]; at 11.0 µM 99% | [9]; at 33.0 µM 99% | [9]; at 100.0 µM 99% | [10]; [17] 100% | [10]; at 50.0 µM 90.8% | [11]; at 3.7 µM 99% | [11]; at 11.0 µM 99% | [11]; at 33.0 µM 98% | [11]; [17] 99% | [11]; at 50.0 µM 91.5% | [11]; at 100.0 µM 98% | [12]; at 3.7 µM 99% | [12]; at 11.0 µM 99% | [12]; at 33.0 µM 99% | [12]; at 100.0 µM 99% | [13]; at 3.7 µM 99% | [13]; at 11.0 µM 99% | [13]; at 33.0 µM 99% | [13]; at 100.0 µM 98% | [14]; at 3.7 µM 99% | [14]; at 11.0 µM 99% | [14]; at 33.0 µM 99% | [14]; at 100.0 µM 99% | [15]; [17] 99% | [15]; at 50.0 µM 85.5%
inactive: [1]; at 1.2 µM 5% | [2]; at 1.2 µM 15% | [3]; at 1.2 µM 32% | [4]; at 1.2 µM 46% | [5]; at 1.2 µM 28% | [5]; [16] 28% | [6]; at 1.2 µM 12% | [6]; [16] 7% | [8]; [16] 65% | [9]; at 1.2 µM 16% | [10]; [16] 21% | [11]; at 1.2 µM 11% | [11]; [16] 6% | [12]; at 1.2 µM 16% | [13]; at 1.2 µM 6% | [14]; at 1.2 µM 48% | [15]; [16] 53%

CCOC(=N)c1ccc(O)c(OC)c1
inactive: [1]; at 1.2 µM -1% | [1]; at 3.7 µM 0% | [1]; at 11.0 µM 0% | [1]; at 33.0 µM 0% | [1]; at 100.0 µM -2% | [2]; at 1.2 µM -3% | [2]; at 3.7 µM -2% | [2]; at 11.0 µM -3% | [2]; at 33.0 µM -1% | [2]; at 100.0 µM -3% | [3]; at 1.2 µM -3% | [3]; at 3.7 µM -4% | [3]; at 11.0 µM -6% | [3]; at 33.0 µM -3% | [3]; at 100.0 µM 1% | [4]; at 1.2 µM -2% | [4]; at 3.7 µM -1% | [4]; at 11.0 µM -2% | [4]; at 33.0 µM -2% | [4]; at 100.0 µM -2% | [5]; at 1.2 µM -1% | [5]; at 3.7 µM 16% | [5]; [16] -2% | [5]; at 11.0 µM 11% | [5]; at 33.0 µM -1% | [5]; [17] -4% | [5]; at 50.0 µM 2% | [5]; at 100.0 µM 2% | [6]; at 1.2 µM 0% | [6]; at 3.7 µM 2%
